Screening data (PubChem BioAssay)
SARS PLP yeast – qHTS of Yeast-based Assay for SARS-CoV PLP; S. cerevisiae expressing SARS-CoV PLpro, growth rescue; Potency, µM (series often up to 32.9 µM), actives largely listed as activators; hit rate 0.19% among 330,000; AID 485353, 2010; note: nearly all actives have a fitted effect of over 55% in size
NS1 inh – qHTS Assay for Inhibitors of Influenza NS1 Protein Function; Potency, µM (series often up to 46.1 µM); hit rate 0.4% among 270,000; note: actives are rising curves; nearly all actives have a fitted effect of over 50% in size
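In this qHTS, NS1 from influenza A is expressed in budding yeast, where it slows growth. Cells are switched from glucose to 2% galactose medium (pH 6.0, -URA), treated with compound, and growth recovery is read at OD600.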
CHX counter – Cycloheximide Counterscreen for Small Molecule Inhibitors of Shiga Toxin. hit rate 12% among 300,000. AID 2314, 2010. cell reporter, cycloheximide protein synthesis inhibition counterscreen. max response, %; in the data active = max response mostly above about 13%, no sharp cut-off; inactive = mostly below about 14%; note: read at 38.3 µM for the half of the compounds with a filed dose
Shiga toxin inh – A qHTS for Small Molecule Inhibitors of Shiga Toxin. Vero cells, Shiga toxin protein synthesis inhibition reporter. inhibition, % at 38.7 µM. hit rate 9.2% among 290,000. AID 2315, 2010; in the data active = inhibition mostly above about 28%, no sharp cut-off; inactive = mostly below about 43%
Each line names hits and unclear results; the compound was inactive in the other large screens. Most compounds without a hit are left out; they make up all but 12% or so of the library. Unless noted, calls come from the whole dose curve.

CN1CCN(/N=C/c2ccc(N(c3ccccc3)c3ccccc3)cc2)CC1	none
COc1ccc(C(=O)c2cnc(/N=C/N(C)C)s2)cc1	CHX counter 42, Shiga toxin inh active
COc1cc(CNc2ccc(N3CCCCC3)cc2)ccc1OCC(=O)NC(C)(C)C	CHX counter 13, Shiga toxin inh 40
COc1cc(/C(O)=C(\C#N)c2nc3ccccc3[nH]2)cc(OC)c1OC	NS1 inh inconclusive
COc1ccc(NCC(=O)N/N=C/C=C\c2ccccc2)cc1	CHX counter 21, Shiga toxin inh 19
COc1cccc(-c2noc(C3CCCN(C(=O)c4ccc(F)cc4F)C3)n2)c1 (stereo not drawn)	NS1 inh inconclusive
CCOC(=O)c1c(NC(=O)C2CCCCC2C(=O)O)sc2c1CCCCC2 (stereo not drawn)	none
OC1(C(F)(F)F)CC(c2ccc3ccccc3c2)=NO1 (stereo not drawn)	CHX counter 38.1, Shiga toxin inh 48.1
C[C@H](NC(N)=O)C(=O)Nc1ccc(OCc2ccccc2)cc1	CHX counter 59 (no result: NS1 inh)
Cc1ccc(NC(=O)CN(C)S(=O)(=O)c2ccc3c(c2)n(C)c(=O)c(=O)n3C)cc1	none
O=C(NCC1CCCO1)c1cccc(S(=O)(=O)Nc2ccc(F)cc2)c1 (stereo not drawn)	none (no result: NS1 inh, CHX counter, Shiga toxin inh)
